Most compounds without a hit are left out; they make up all but 2.1% or so of the library.
aSyn rescue – qHTS of alpha-syn Inhibitors. Potency, µM (series often up to 46.1 µM), inactives show top-dose growth rescue (activation), most hits filed as activators. actives 0.14% (n = 370,000). Yeast expressing alpha-synuclein, growth rescue, BacTiter-Glo, 24 h; further: % of control where 0% means no effect; nearly all actives have a fitted effect of over 65% in size
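Rescue of yeast growth: cells expressing toxic alpha-synuclein, induced in galactose at OD600 0.02, incubated with compound 24 h at 30 C. ATP luminescence quantified growth; inhibitors of toxicity appear as activators.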
TDP43 rescue – qHTS of TDP-43 Inhibitors; TDP-43 expressing yeast growth rescue, BacTiter-Glo, 24 h; Potency, µM (series often up to 46.1 µM), inactives show at the highest dose growth rescue (activation), usual class: activators; actives 1.8% (n = 410,000); further: % of control where 0% means no effect; nearly all actives have a fitted effect of over 50% in size
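Galactose-induced TDP-43 yeast, OD600=0.02, compound pinned; 24 hr, 30 deg C; BacTiter-Glo luminescence for growth. Inhibitors of TDP-43 toxicity read as activators.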
FUS suppressor – qHTS for Suppressors of FUS Proteinopathy: Primary screen using FUS-linked yeast assay. Potency, µM (highest dose often 76.6 µM), usual class: activators. S. cerevisiae FUS-expressing, growth rescue, OD600, 24 h. actives 0.24% (n = 390,000);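 further: plate controls were DMSO vehicle for no effect and reference control for full effect; nearly all actives have a fitted effect of over 55% in size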
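Cultures pregrown in 2.5% raffinose medium are shifted to minimal medium containing 2% galactose to express toxic FUS. Compounds are tested at several concentrations. After 24hr at 30C, growth is quantified at 600 nm absorbance.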
Abeta rescue – qHTS for compounds that reverse cellular toxicity of Amyloid beta (A-beta) peptide in yeast: Primary Screen. yeast expressing A-beta42, growth rescue, OD600, 48 h; response scale: 0% DMSO, 100% iron-clioquinol control. Potency, µM (series often up to 46.1 µM), usual class: activators. actives 0.063% (n = 410,000). AID 1347071, 2019; further: nearly all actives have a fitted effect of over 55% in size
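Yeast growth medium received pinned compounds, then yeast cells expressing toxic A-beta were added; plates incubated at 30 C for 48 hr. Growth read as absorbance at 600 nm, normalized to DMSO and equimolar FeCl3 plus clioquinol controls.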
The depositor's hits bear a star; i = inactive; ? = inconclusive; · = no result shown; [ ] = another dose, or the depositor's remark. The call rests on the fitted dose curve; in most records, active means well fitted curve in the direction sought with a large enough effect; inconclusive means small, poorly fitted or top-dose-only effect, or another doubt; inactive means no such curve, though single readings can be large; an effect the other way counts as inactive or inconclusive. Potency means the concentration at half of the fitted maximal effect.

SMILES | aSyn rescue | TDP43 rescue | FUS suppressor | Abeta rescue
Cc1ccccc1-c1nc(CN2CCC(C(=O)NCc3ccccc3Cl)CC2)c(C)o1 | · | 7.4% | i | i
Cc1ccc(N2CC(C(=O)Nc3nnc(SCc4ccccn4)s3)CC2=O)cc1 (configuration not stated) | 1.1% | 25.4% | i | i
CNc1cncc(-c2cccc(OC)c2F)n1 | 3.0% | 28.2µM* | i | i
Cn1c(/C=C/c2ccc(Br)cc2)c([N+](=O)[O-])c(=O)n(C)c1=O | 0.0% | 20µM* | i | i
CC(NC(=O)CCCCCCN1C(=O)c2ccccc2C1=O)c1ccc2c(c1)CCCC2 (configuration not stated) | -16.3% | 35.5µM* | · | i
Cc1ccsc1C(=O)Nc1cc(Cl)ccc1-n1cncn1 | 12.7% | 17.8µM* | i | i
COc1ccc(-c2nc(CCNS(=O)(=O)c3ccc4c(c3)OCCO4)cs2)cc1 | -16.1% | 12.6µM* | i | i
CCOc1ccccc1Nc1nc(-c2cccnc2)cs1 | -11.6% | 11.2µM* | i | i
O=C(O)Cc1cc2c(s1)CCCCC2 | 9.1% | 12.6µM* | i | i
COC(=O)c1ccc2c(C)c(C3(O)CCCCC3)[nH]c2c1 | 0.4% | 20µM* | i | i
O=[N+]([O-])c1cc(Cl)ccc1Nc1nc(Nc2ccc(Cl)cc2[N+](=O)[O-])nc(N2CCOCC2)n1 | 20.8% | · | · | ·
Cc1ccc(-n2cc(C(=O)c3cc(Cl)ccc3O)cc(C#N)c2=O)cc1 | 0.4% | 14.1µM* | · | i
COC(=O)c1sccc1NC(=O)Nc1ccc(C)cc1C | 0.3% | 12.6µM* | i | i
CC(C)CSc1nnc(-c2ccco2)n1C | · | · | i | ·
CCOC(=O)c1sc(N2C(=O)C(O)=C(C(=O)c3ccco3)C2c2ccco2)nc1C (configuration not stated) | 5.6% | -14.7% | 28.2µM* | i
Cc1ccc(Nc2ncc(C(=O)NCCCN3CCN(C)CC3)c3ccccc23)cc1Cl | -3.0% | · | i | i
C=C1C=C(C(F)F)n2ncc(C(=O)NCc3ccc(Cl)cc3)c2N1 | 0.3% | · | · | ·
Cc1ccc(NC(=O)C2CCN(c3nnc(-n4cccc4)s3)CC2)cc1C | · | · | i | ·
O=C(Nc1ccccc1N1CCN(C(=O)c2ccc(Cl)cc2)CC1)c1cccc(F)c1 | -6.9% | ? | i | i
O=C(OCCN1CCN(C2CN(Cc3cn(Cc4ccccc4Cl)nn3)S(=O)(=O)C2)CC1)c1cc2ccccc2o1 (configuration not stated) | · | · | i | ·
O=C(O)c1ccccc1-c1ccccc1C(=O)Nc1cccc(Br)c1 | 6.6% | 1.7% | i | i
Cc1noc(C)c1COc1ccc(CC(=O)NCCc2ccccc2)cc1 | 5.5% | 0.7% | i | i
S=C(NCCSCc1ccc(Cl)cc1)Nc1ccccc1 | -14.9% | 25.1µM* | · | i
CN1CC=C(c2ccc(C(F)(F)F)cc2)N(c2ccc(Br)cc2)C1=O | · | · | i | ·
CCC(=O)Nc1cccc(C(=O)OCc2cccc([N+](=O)[O-])c2)c1 | -8.8% | 11.2µM* | i | i
SMILES | aSyn rescue | TDP43 rescue | FUS suppressor | Abeta rescue
COc1cc(Cl)nn(-c2ccccc2)c1=O | -0.9% | 3.1% | · | i
C#CCN1CCc2onc(-c3ccc(Br)cc3)c2C1=O | -2.4% | 35.5µM* | i | i
Cc1cc(C(=O)OCCN2C(=O)c3ccccc3C2=O)c2ccccc2n1 | ? | ? | 15.8µM* | i
COc1ccc(CCC(=O)NCCc2csc(-c3cccc(C)c3)n2)cc1 | · | ? | i | i
COc1ccc(NC(=O)c2csc3c2CCCCC3)cc1 | · | 22.7% | i | i
O=C(CCNc1cc(Cl)cc(Cl)c1)c1cccs1 | -42.1% | 10µM* | i | i
CN(Cc1ccc(Cl)s1)C(=O)CCl | -19.7% | 10µM* | i | i
